According to PubChem BioAssay (NCATS):
Records with an inconclusive call do not appear. Active and inactive are the calls of the source. The call rests on the fitted dose curve; in most records, active means well fitted curve in the direction sought with a large enough effect; inconclusive means small, poorly fitted or top-dose-only effect, or another doubt; inactive means no such curve, though single readings can be large; an effect the other way counts as inactive or inconclusive.

Legend:
[1] = target: Cytochrome P450 3A4 (Homo sapiens) (UniProt P08684); assay: qHTS Assay for Activators of Cytochrome P450 3A4 (AID 885); further: nearly all actives have a fitted effect of over 65% in size
Sequence of Cytochrome P450 3A4 (Homo sapiens) (P08684 whole entry, looked up): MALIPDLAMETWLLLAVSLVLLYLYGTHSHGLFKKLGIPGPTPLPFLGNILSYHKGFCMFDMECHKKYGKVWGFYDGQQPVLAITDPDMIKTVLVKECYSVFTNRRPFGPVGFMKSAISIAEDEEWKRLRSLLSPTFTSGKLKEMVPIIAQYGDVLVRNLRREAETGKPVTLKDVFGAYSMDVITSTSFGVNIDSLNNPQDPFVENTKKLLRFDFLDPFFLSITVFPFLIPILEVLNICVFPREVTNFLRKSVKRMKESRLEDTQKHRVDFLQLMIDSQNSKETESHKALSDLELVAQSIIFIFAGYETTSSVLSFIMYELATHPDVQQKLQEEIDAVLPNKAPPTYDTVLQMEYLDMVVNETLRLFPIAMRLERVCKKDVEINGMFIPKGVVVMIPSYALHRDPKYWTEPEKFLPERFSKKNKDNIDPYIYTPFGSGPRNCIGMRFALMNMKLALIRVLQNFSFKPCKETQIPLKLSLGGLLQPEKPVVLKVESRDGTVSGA
Outline: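 Quantitative HTS format: compounds preincubated with 20nM human CYP3A4 and Luciferin-PPXE substrate at KM, reaction started by NADPH regeneration, stopped after 60 min, luciferase luminescence read 20 min later.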

[2] = Confirmation and Secondary Assay for Modulators of Hemoglobin Beta Chain Splicing at IVS2 654 locus (AID 910);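 further: HeLa cells stably carrying EGFP split by mutant beta-globin IVS2-654 intron; % of control where 0% means no effect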
Outline: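 HeLa cells stably expressing EGFP interrupted by β-globin IVS2-654 intron, seeded overnight in Opti-MEM/2% FCS, then treated 2 days at 37 °C. Restored splicing read as total peak GFP intensity per well by laser scanning cytometry (488 nm excitation, 500–520 nm emission); 500 nM antisense PNA as control.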

[3] = Confirmation and Secondary Assay for Modulators of Hemoglobin Beta Chain Splicing at IVS2 705 locus (AID 930);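 further: HeLa cells stably expressing the EGFP-705 splicing reporter; GFP fluorescence per well restored by corrected splicing of the IVS2-705 intron in EGFP; % of control where 0% means no effect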
Outline: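 HeLa IVS2-705 EGFP reporter cells, 500/well, compound 2 d at 37C; correct splicing yields fluorescent EGFP. Control: 500 nM antisense PNA. Read-out: total peak GFP intensity.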

[4] = target: Ubiquitin carboxyl-terminal hydrolase 1 (Homo sapiens) (UniProt O94782); assay: Inhibitors of USP1/UAF1: Pilot qHTS (AID 504865); further: potency means the concentration at half of the fitted maximal effect; nearly all actives have a fitted effect of over 35% in size
Sequence of Ubiquitin carboxyl-terminal hydrolase 1 (Homo sapiens) (O94782 whole entry, looked up): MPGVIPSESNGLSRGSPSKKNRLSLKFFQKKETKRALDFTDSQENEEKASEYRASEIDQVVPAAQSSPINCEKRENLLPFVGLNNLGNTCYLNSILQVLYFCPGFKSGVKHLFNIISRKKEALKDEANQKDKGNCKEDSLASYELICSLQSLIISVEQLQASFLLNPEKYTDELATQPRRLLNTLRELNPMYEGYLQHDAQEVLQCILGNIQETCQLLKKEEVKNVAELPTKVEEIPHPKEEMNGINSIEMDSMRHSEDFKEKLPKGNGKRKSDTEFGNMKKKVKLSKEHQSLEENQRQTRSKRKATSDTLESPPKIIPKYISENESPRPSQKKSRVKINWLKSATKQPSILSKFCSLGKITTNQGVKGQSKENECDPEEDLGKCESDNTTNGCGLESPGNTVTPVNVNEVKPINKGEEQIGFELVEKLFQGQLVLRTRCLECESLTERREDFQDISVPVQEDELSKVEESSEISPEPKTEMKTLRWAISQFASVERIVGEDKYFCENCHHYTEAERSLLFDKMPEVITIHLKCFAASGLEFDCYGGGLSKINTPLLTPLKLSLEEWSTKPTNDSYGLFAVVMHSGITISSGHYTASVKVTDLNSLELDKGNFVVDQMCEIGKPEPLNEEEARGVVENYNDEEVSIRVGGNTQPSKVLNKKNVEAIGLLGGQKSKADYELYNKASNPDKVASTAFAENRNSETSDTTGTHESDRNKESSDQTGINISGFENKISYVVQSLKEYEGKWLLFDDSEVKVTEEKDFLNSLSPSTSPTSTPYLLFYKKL
Outline: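 USP1/UAF1 complex at 1 nM preincubated 15 min at room temperature with compound, then Ub-Rho substrate added at 150 nM final. Fluorescence (480/540 nm) read kinetically in 50 mM HEPES pH 7.8, 0.5 mM EDTA, 1 mM TCEP, 0.1 mg/ml BSA, 0.01% Tween-20.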

[5] = S16 Schwann cell viability assay (CellTiter-Glo assay) (AID 624031);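 further: native untransfected S16 rat Schwann cells; cellular ATP luminescence as a viability measure; plate controls were DMSO-treated cells for no effect and cell-free wells for full effect; nearly all actives have a fitted effect of over 70% in size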
Outline: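 Following overnight culture in 10% FBS DMEM, parental S16 rat Schwann cells are dosed for 24 h at 37 °C. Viability is read as CellTiter-Glo luminescence and expressed as % activity relative to DMSO (0%) and no-cell wells.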

[6] = S16 Schwann cell PMP22 intronic element firefly luciferase assay (AID 624032);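 further: plate controls were DMSO for no effect and PTC124 positive control mean for full effect; nearly all actives have a fitted effect of over 30% in size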
Outline: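 Rat S16 Schwann cells stably carrying firefly luciferase driven by a PMP22 intronic element, in 10% FBS, treated 24 h at 37 C. ONE-Glo luminescence normalized to PTC124 control and DMSO (0%); curves classed by r2, magnitude and activity.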

[7] = NCATS anti-infectives library activity on HEK293 viability as a counter-qHTS vs the C. elegans viability qHTS (AID 1745854); further: on the % scale 0 is the no-effect control and ±100 the full control effect
Outline: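 HEK293 cells, 1500 per well, exposed 24 hr at 37C in 5% CO2 to compounds in a 1:5 titration, up to 41.7 uM final. Viability read as CellTiter-Glo luminescence after 10 min at room temperature.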

[8] = qHTS profiling for inhibitors of Plasmodium falciparum proliferation (AID 504749); further: nearly all actives have a fitted effect of over 60% in size; further: potency means the concentration at half of the fitted maximal effect;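 on activity, negative = inhibition: 0% = DMSO vehicle and full inhibition = artemisinin control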; conditions: P. falciparum in erythrocytes, SYBR Green DNA, 72 h, at 28.7 µM (top of the series)
Outline: (§1)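 Readout was DNA-dye fluorescence from lysed cultures, ex 485/em 535 nm. Parasitized red cells had grown 72 h with compound; data scaled between 0.29 uM artemisinin and DMSO wells and corrected using vehicle-only plates.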

3D7 = assay: as above; conditions: P. falciparum in erythrocytes, SYBR Green DNA, 72 h; series mostly up to 28.7 µM
Outline: as §1

7G8 = assay: as above; conditions: P. falciparum in erythrocytes, SYBR Green DNA, 72 h; series mostly up to 28.7 µM
Outline: as §1

AA1029 = assay: as above; conditions: P. falciparum in erythrocytes, SYBR Green DNA, 72 h; series mostly up to 28.7 µM
Outline: as §1

AS120 = assay: as above; conditions: P. falciparum in erythrocytes, SYBR Green DNA, 72 h; series mostly up to 28.7 µM
Outline: as §1

ATS189 = assay: as above; conditions: P. falciparum in erythrocytes, SYBR Green DNA, 72 h; series mostly up to 28.7 µM
Outline: as §1

ATS95 = assay: as above; conditions: P. falciparum in erythrocytes, SYBR Green DNA, 72 h; series mostly up to 28.7 µM
Outline: as §1

C2A = assay: as above; conditions: P. falciparum in erythrocytes, SYBR Green DNA, 72 h; series mostly up to 28.7 µM
Outline: as §1

CP185 = assay: as above; conditions: P. falciparum in erythrocytes, SYBR Green DNA, 72 h; series mostly up to 28.7 µM
Outline: as §1

CP191 = assay: as above; conditions: P. falciparum in erythrocytes, SYBR Green DNA, 72 h; series mostly up to 28.7 µM
Outline: as §1

CP217 = assay: as above; conditions: P. falciparum in erythrocytes, SYBR Green DNA, 72 h; series mostly up to 28.7 µM
Outline: as §1

CP237 = assay: as above; conditions: P. falciparum in erythrocytes, SYBR Green DNA, 72 h; series mostly up to 28.7 µM
Outline: as §1

CP238 = assay: as above; conditions: P. falciparum in erythrocytes, SYBR Green DNA, 72 h; series mostly up to 28.7 µM
Outline: as §1

CP247 = assay: as above; conditions: P. falciparum in erythrocytes, SYBR Green DNA, 72 h; series mostly up to 28.7 µM
Outline: as §1

CP250 = assay: as above; conditions: P. falciparum in erythrocytes, SYBR Green DNA, 72 h; series mostly up to 28.7 µM
Outline: as §1

CP252 = assay: as above; conditions: P. falciparum in erythrocytes, SYBR Green DNA, 72 h; series mostly up to 28.7 µM
Outline: as §1

CP256 = assay: as above; conditions: P. falciparum in erythrocytes, SYBR Green DNA, 72 h; series mostly up to 28.7 µM
Outline: as §1

CP260 = assay: as above; conditions: P. falciparum in erythrocytes, SYBR Green DNA, 72 h; series mostly up to 28.7 µM
Outline: as §1

CP262 = assay: as above; conditions: P. falciparum in erythrocytes, SYBR Green DNA, 72 h; series mostly up to 28.7 µM
Outline: as §1

CP265 = assay: as above; conditions: P. falciparum in erythrocytes, SYBR Green DNA, 72 h; series mostly up to 28.7 µM
Outline: as §1

CP286 = assay: as above; conditions: P. falciparum in erythrocytes, SYBR Green DNA, 72 h; series mostly up to 28.7 µM
Outline: as §1

CP335 = assay: as above; conditions: P. falciparum in erythrocytes, SYBR Green DNA, 72 h; series mostly up to 28.7 µM
Outline: as §1

DFO2036 = assay: as above; conditions: P. falciparum in erythrocytes, SYBR Green DNA, 72 h; series mostly up to 28.7 µM
Outline: as §1

DIV30 = assay: as above; conditions: P. falciparum in erythrocytes, SYBR Green DNA, 72 h; series mostly up to 28.7 µM
Outline: as §1

Dd2 = assay: as above; conditions: P. falciparum in erythrocytes, SYBR Green DNA, 72 h; series mostly up to 28.7 µM
Outline: as §1

ECU = assay: as above; conditions: P. falciparum in erythrocytes, SYBR Green DNA, 72 h; series mostly up to 28.7 µM
Outline: as §1

FAB9 = assay: as above; conditions: P. falciparum in erythrocytes, SYBR Green DNA, 72 h; series mostly up to 28.7 µM
Outline: as §1

GB4 = assay: as above; conditions: P. falciparum in erythrocytes, SYBR Green DNA, 72 h; series mostly up to 28.7 µM
Outline: as §1

HB3 = assay: as above; conditions: P. falciparum in erythrocytes, SYBR Green DNA, 72 h; series mostly up to 28.7 µM
Outline: as §1

ICS = assay: as above; conditions: P. falciparum in erythrocytes, SYBR Green DNA, 72 h; series mostly up to 28.7 µM
Outline: as §1

JCK = assay: as above; conditions: P. falciparum in erythrocytes, SYBR Green DNA, 72 h; series mostly up to 28.7 µM
Outline: as §1

N140 = assay: as above; conditions: P. falciparum in erythrocytes, SYBR Green DNA, 72 h; series mostly up to 28.7 µM
Outline: as §1

P94_40 = assay: as above; conditions: P. falciparum in erythrocytes, SYBR Green DNA, 72 h; series mostly up to 28.7 µM
Outline: as §1

PAD = assay: as above; conditions: P. falciparum in erythrocytes, SYBR Green DNA, 72 h; series mostly up to 28.7 µM
Outline: as §1

PC15 = assay: as above; conditions: P. falciparum in erythrocytes, SYBR Green DNA, 72 h; series mostly up to 28.7 µM
Outline: as §1

PC49 = assay: as above; conditions: P. falciparum in erythrocytes, SYBR Green DNA, 72 h; series mostly up to 28.7 µM
Outline: as §1

SC27B = assay: as above; conditions: P. falciparum in erythrocytes, SYBR Green DNA, 72 h; series mostly up to 28.7 µM
Outline: as §1

TAB109 = assay: as above; conditions: P. falciparum in erythrocytes, SYBR Green DNA, 72 h; series mostly up to 28.7 µM
Outline: as §1

TAB113 = assay: as above; conditions: P. falciparum in erythrocytes, SYBR Green DNA, 72 h; series mostly up to 28.7 µM
Outline: as §1

TAB165 = assay: as above; conditions: P. falciparum in erythrocytes, SYBR Green DNA, 72 h; series mostly up to 28.7 µM
Outline: as §1

W2 = assay: as above; conditions: P. falciparum in erythrocytes, SYBR Green DNA, 72 h; series mostly up to 28.7 µM
Outline: as §1

O=C(O)c1cc(O)c2c(c1)[C@H]([C@H]1c3cc(C(=O)O)cc(O)c3C(=O)c3c(O[C@@H]4OC(CO)C(O)C(O)C4O)cccc31)c1cccc(O[C@@H]3OC(CO)C(O)C(O)C3O)c1C2=O (some centres undefined)
active: Potency [4] 10 µM | Potency (DIV30) 15.1 µM | Potency (GB4) 15.1 µM
inactive: outcome [1] | Potency [2] | Potency [3] | Potency [5] | Potency [6] | Potency [7] | activity, negative = inhibition ([8]; parasite line A) -10% | activity, negative = inhibition ([8]; parasite line B) -4.26% | Potency (3D7) | Potency (7G8) | Potency (AA1029) | Potency (AS120) | Potency (ATS189) | Potency (ATS95) | Potency (C2A) | Potency (CP185) | Potency (CP191) | Potency (CP217) | Potency (CP237) | Potency (CP238) | Potency (CP247) | Potency (CP250) | Potency (CP252) | Potency (CP256) | Potency (CP260) | Potency (CP262) | Potency (CP265) | Potency (CP286) | Potency (CP335) | Potency (DFO2036) | Potency (Dd2) | Potency (ECU) | Potency (FAB9) | Potency (HB3) | Potency (ICS) | Potency (JCK) | Potency (N140) | Potency (P94_40) | Potency (PAD) | Potency (PC15) | Potency (PC49) | Potency (SC27B) | Potency (TAB109) | Potency (TAB113) | Potency (TAB165) | Potency (W2)
